Out of some 290,000 compounds screened, about 3,000 (1%) were called active. Cut-off read from the data, not from the text of the source: active = inhibition mostly above about 36% (no sharp cut-off); inactive = mostly below about 34%. Only a selection was taken, and actives are over-represented in it overall.

A short description of the assay: inhibition of NOD1-driven NF-kB reporter – cell-based, luminescence, uHTS, primary screen (AID 1578).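 Note: HEK-293T reporter cells stimulated with the NOD1 agonist gamma-tri-DAP.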 The note with it: NOD1-driven NF-kB luciferase reporter cells, at 4 µM, active compounds read high.
Regarding `COc1ccc(-c2csc(/C(C#N)=C\c3cccc([N+](=O)[O-])c3)n2)cc1`, the inhibition is -40.1% (inactive).
As to `Cc1ccc(C(=O)CSc2ncnc3sc4c(c23)CCCC4)cc1`, the inhibition is 31% (inactive).
For the compound `Cc1ccc(-c2csc(C3=C(O)CN(NC(=O)c4ccc([N+](=O)[O-])cc4)C3=N)n2)cc1`, the inhibition was 3.2% (inactive).
As for `C=CCn1c(NC(=O)c2ccccc2Cl)c(C#N)c2nc3ccccc3nc21`, the figure is 28.8% (inactive); as for `COC(=O)CSC1=C(C#N)C(=O)NC(c2ccccc2)S1` (stereo not drawn), 38.8% (inactive).
As to `CCC(CC)c1nnc(NC(=O)c2cccc(S(=O)(=O)N3CCc4ccccc43)c2)s1`, the inhibition is 56.8% (inactive).
For `O=C(N/N=C/c1cccc(F)c1)c1ccc(Cl)cc1`, the inhibition was -50.5% (inactive).
Next, `CC[C@@]12C(=O)N(c3cccc(Br)c3)C(=O)N1[C@H](c1ccc(Cl)cc1)[C@@H]1C(=O)N(C3CCCCC3)C(=O)[C@@H]12`: 10.3% (inactive); `Cc1ccc(NS(=O)(=O)c2cn(C)c(=O)n(C)c2=O)cc1C`: -34.3% (inactive).
Next, `Cc1cc(OCC(=O)Nc2ccncc2)ccc1Br`: 49.9% (inactive).
Next, `C=CCN(CC=C)CC(=O)Nc1cccc(Oc2cnccn2)c1`: 1.4% (inactive).
Take `COc1ccc2nc(N/C(N)=N/C(=S)Nc3cccc(C)c3)nc(C)c2c1`: the inhibition was 51.4% (active).
As for `COc1ccc(CNC(=O)CSc2nc3ccc(C)cc3[nH]2)cc1OC`, the figure is 0.6% (inactive); as for `O=C(NCCc1ccccc1)C1CCC(=O)N1CCc1ccccc1` (stereo not drawn), 2% (inactive); as for `CC(=O)n1cc(CO)c2ccccc21`, -5.2% (inactive).
Next, `Cc1cccc(CSc2ncnc3nc[nH]c23)c1`: -13.3% (inactive); `O=C(c1ccc(Cl)cc1)N1CCN(CCc2ccccn2)CC1`: -13% (inactive); `CCOc1ccc(-c2c(C)sc3nc[nH]c(=O)c23)cc1`: -20.6% (inactive).
Next, `COCCn1c(C)cc(C2=NNC(=Nc3ccccc3)SC2)c1C`: -63.4% (inactive).
`C=CCOc1ccc(Br)cc1/C=C1/SC(=Nc2ccc(C(=O)O)cc2)NC1=O`: the inhibition was 40.4% (active).
As for `CCOc1ccc(OCC)c(S(=O)(=O)NCc2cccnc2)c1`, the figure is -17.5% (inactive); as for `CN(CCO)S(=O)(=O)c1ccc2c(c1)C(=NO)c1cc(S(=O)(=O)N(C)CCO)ccc1-2`, -16% (inactive); as for `C/C(=N\NC(=S)NCc1ccccc1)c1ccc2ccccc2c1OC(F)F`, 48.2% (active).
Turning to `O=C(Nc1ccc(Cl)cc1)N(Cc1nc2ccccc2c(=O)[nH]1)Cc1cccs1`, the inhibition was 99.1% (active).
Next, `CCOC(=O)[C@@H]1[C@H]2COc3cc(OC)ccc3[C@@H]2N2C(=O)N(c3ccc(Br)cc3)C(=O)[C@@]12C`: -23.3% (inactive); `Cc1nsc(Nc2ccc([N+](=O)[O-])cc2)c1C#N`: 60.4% (active); `COc1cccc(C(CNC(=O)C(c2ccccc2)c2ccccc2)N(C)C)c1` (stereo not drawn): -20.7% (inactive).
Next, `Cc1nnc2n(c1=O)C(CS(=O)(=O)c1ccccc1)CS2` (stereo not drawn): 9.4% (inactive).

These data come from PubChem BioAssay AID1578 (Sanford-Burnham Center for Chemical Genomics, 2009).
